Target: MAFG
Assay: pooled miR-30 sensor sort-seq; sequence = guide strand
Conditions: shRNA
Note: reference of the scale not given here.

Question: For TACTATTGTGATGACGCTGGTG, which sensor-assay potency score (higher = more potent) is on record?
Answer: Its sensor-assay potency score (higher = more potent) is 0.19.

Question: How did the sensor-assay potency score (higher = more potent) turn out when TATAATTAATTTAATAACTTTG was run?
Answer: The sensor-assay potency score (higher = more potent) was -0.864.

Question: How did the sensor-assay potency score (higher = more potent) turn out when TTAGCAATAAATACTGCGCAGG was run?
Answer: The sensor-assay potency score (higher = more potent) was -0.418.

Question: With TTCTATTATACTTTCTTCCCTT as the sequence, how does the sensor-assay potency score (higher = more potent) read?
Answer: The sensor-assay potency score (higher = more potent) was -0.191.

Question: Which sensor-assay potency score (higher = more potent) does the source give for TCGAGCTCCAGCTTCATGCTGG here?
Answer: The sensor-assay potency score (higher = more potent) was -0.0457.

Question: With TATATAAAAACTAAACTCCAAC as the sequence, how does the sensor-assay potency score (higher = more potent) read?
Answer: The sensor-assay potency score (higher = more potent) was -1.06.

Question: For TTTATCGGGGACACACTCTAGC, which sensor-assay potency score (higher = more potent) is on record?
Answer: Its sensor-assay potency score (higher = more potent) is -0.0679.

Question: With TTATATATCACAAACATACACT as the sequence, how does the sensor-assay potency score (higher = more potent) read?
Answer: Its sensor-assay potency score (higher = more potent) is -0.989.

Question: Which sensor-assay potency score (higher = more potent) does the source give for TAGATCTTTAATAACCTCCATC here?
Answer: Its sensor-assay potency score (higher = more potent) is -0.748.

Question: Which sensor-assay potency score (higher = more potent) does the source give for TTTACTATTGTGATGACGCTGG here?
Answer: Its sensor-assay potency score (higher = more potent) is 0.761.

Question: For ATAATGTCTGATAACTCTGTGT, which sensor-assay potency score (higher = more potent) is on record?
Answer: The sensor-assay potency score (higher = more potent) was -0.547.

Question: TTTAGCAATAAATACTGCGCAG was tested. Which sensor-assay potency score (higher = more potent) did it give?
Answer: Its sensor-assay potency score (higher = more potent) is -0.617.

Target: MAF
Assay: as above
Conditions: shRNA

Question: How did the sensor-assay potency score (higher = more potent) turn out when TCGACTTGCTGCAGCAGCTGGT was run?
Answer: Its sensor-assay potency score (higher = more potent) is -0.659.

Question: Which sensor-assay potency score (higher = more potent) does the source give for AACTTCTCGTATTTCTCCTTGT here?
Answer: Its sensor-assay potency score (higher = more potent) is -0.264.

Question: With TGCTGCACCCTCTTGAAGCGGC as the sequence, how does the sensor-assay potency score (higher = more potent) read?
Answer: Its sensor-assay potency score (higher = more potent) is -0.694.

Question: How did the sensor-assay potency score (higher = more potent) turn out when TTCAGCTCGCGCACAGACATGG was run?
Answer: The sensor-assay potency score (higher = more potent) was -0.726.

Question: How did the sensor-assay potency score (higher = more potent) turn out when TTGAGGTGGTCGACTTGCTGCA was run?
Answer: The sensor-assay potency score (higher = more potent) was -0.511.

Question: For TCATCCAGTAGTAGTCTTCCAG, which sensor-assay potency score (higher = more potent) is on record?
Answer: Its sensor-assay potency score (higher = more potent) is -0.918.

Question: TTTTCTCGGAAGCCGCTGCTCA was tested. Which sensor-assay potency score (higher = more potent) did it give?
Answer: Its sensor-assay potency score (higher = more potent) is -0.816.

Question: Which sensor-assay potency score (higher = more potent) does the source give for TCCCTCTCGCGCACCAGCCTGG here?
Answer: The sensor-assay potency score (higher = more potent) was -1.61.

Question: Which sensor-assay potency score (higher = more potent) does the source give for TAGCCGGTCATCCAGTAGTAGT here?
Answer: The sensor-assay potency score (higher = more potent) was -1.7.

Question: TTTCAGGGTCCGCCTCTTCTGC was tested. Which sensor-assay potency score (higher = more potent) did it give?
Answer: The sensor-assay potency score (higher = more potent) was -1.55.

Target: MAGEA2B
Assay: as above
Conditions: shRNA

Question: Which sensor-assay potency score (higher = more potent) does the source give for TTAGTGTATGGTGCAGGACTTT here?
Answer: The sensor-assay potency score (higher = more potent) was -1.05.

Question: With ATTTCTGAGGACACTCTCCAGC as the sequence, how does the sensor-assay potency score (higher = more potent) read?
Answer: Its sensor-assay potency score (higher = more potent) is -1.24.

Question: For AAATGTGAGGTTCTCCACCGAT, which sensor-assay potency score (higher = more potent) is on record?
Answer: The sensor-assay potency score (higher = more potent) was -0.397.

From the OligoGym collection
